Columns and labels:
Test in all cases: PBM binding z-score (relative to random genomic background probes); higher = stronger binding; sequences stand for … in GC…GCGATTGACAGCGTAGAATGAAGG
[1] = test system: PPARg:RXRa DBDmut IVT, anti-RXR (DBD mutation: RXRa K156A/R161A, NR concentration 270 nM, RXRa partner concentration 90 nM)
In short: (§1)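 Binding z-scores were set against random background probes. The data came from custom Agilent 4×180K protein-binding microarrays carrying double-stranded probes with 34-nt variable regions, incubated 1 h with ligand-free nuclear receptor dimers. Partner-specific antibodies detected binding, and scanned fluorescence was regression-normalized.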

[2] = test system: PPARg:RXRa IVT, anti-PPARg (NR concentration 270 nM, RXRa partner concentration 90 nM)
In short: as §1

[3] = test system: PPARg DBDmut:RXRa IVT, anti-PPARg (DBD mutation: PPARg1 K132A/R137A, NR concentration 270 nM, RXRa partner concentration 90 nM)
In short: as §1

[4] = test system: PPARg DBDmut IVT, anti-PPARg (DBD mutation: PPARg1 K132A/R137A, NR concentration 270 nM)
In short: as §1

[5] = test system: PPARg homodimer (NR concentration 180 nM)
In short: as §1

[6] = test system: PXR:RXRa (NR concentration 270 nM, RXRa partner concentration 90 nM)
In short: as §1

[7] = test system: PXR homodimer (NR concentration 270 nM)
In short: as §1

[8] = test system: RARa:RXR (NR concentration 270 nM, RXRa partner concentration 90 nM)
In short: as §1

[9] = test system: RARa homodimer (NR concentration 270 nM)
In short: as §1

[10] = test system: RARb:RXRa (NR concentration 270 nM, RXRa partner concentration 90 nM)
In short: as §1

Sequence	PBM binding z-score [1]	PBM binding z-score [2]	PBM binding z-score [3]	PBM binding z-score [4]	PBM binding z-score [5]	PBM binding z-score [6]	PBM binding z-score [7]	PBM binding z-score [8]	PBM binding z-score [9]	PBM binding z-score [10]
TTACAAAGGTGAAGGTCGTTGATCCCTCTGTAGA	2.62	3.97	0.246	0.134	1.47	2.32	0.241	2.74	0.198	3.56
GCTGCTAGGTCAGGTTGGTCAGCTCACGGGTACG	3.01	2.19	-0.391	-0.956	0.943	0.37	0.00075	0.901	0.262	3.26
AGCATGAGGTTAAGATCAGGGAAACAGAATACAT	0.0322	0.624	0.52	-0.142	0.333	1.23	0.477	2.07	0.813	2.02
ATCTCTAGGTAAGACTCAGTTCAGTCAAGAACGC	1.92	1.14	0.571	0.277	1.18	1.32	1.41	0.474	1.34	0.511
CTACCAAGGTGAACAAGGTCGTTAATTACTATTC	2.2	2.78	0.73	0.27	1.17	2.76	1.14	2.57	0.262	2.11
TCATATAGGTAAACAGGTGAAAGTCCGTAAGTTA	4.87	4.6	1.08	0.871	1.31	0.894	0.216	1.3	1.12	0.78
TAGCCTAGGTCATGGGCCAGCATACCACGCGAAC	1.68	3.04	0.798	-0.0378	1.22	1.38	-0.554	2.74	-0.41	3.79
CGGCCAAGGTCATAGGAGGTCAGTGAAGACAGAT	2.94	4.46	-0.828	-0.774	4.97	6.76	3.6	5.88	1.82	5.29
CCGAGTGGGGCAAGGTTACCATAACGCACAGCCA	1.75	3.14	-0.586	-0.492	0.921	0.439	0.123	1.16	-0.144	1.4
GCTAGCAGGCCAATTGGGTCACTCAATGACGGGC	2.36	3.11	-0.977	-0.884	-0.0833	0.184	-0.704	0.585	-0.664	1.54
AGTCAAAGTTCACTAGGTACCGTAAGATTCAGCT	1.61	3.48	1.07	0.221	2.63	4.09	3.98	2.9	1.09	4.74
CTCGAAAGGACGGTTGAGGTGAGTATACGGATAA	-0.361	-0.0316	0.142	0.0698	-0.218	0.0192	0.134	0.512	-0.448	0.634
ACTAGTTGGTCAGCTGAGGTCTCACACAATTCGG	1.19	0.901	0.251	0.203	0.325	0.286	-0.249	0.165	0.106	1.05
GCTTACGGGTCAAAGGTTATACCATGAATAGAAT	4.59	6.16	1.82	1.93	2.73	6.11	0.691	8.2	0.701	4.64
ACTATTAGTTGACTTAGGGCAACTGATACGACGC	-0.0413	0.813	1.58	1.31	0.722	0.176	0.201	0.431	0.297	1.01
CCGACTGGGGCTAGGTTACCATAACGCACAGCCA	0.166	0.0447	-1.21	-1.97	-0.278	-0.509	-0.572	-0.318	-0.21	0.392
ACAGACAGGTGATGAAGGTAACTCTGGCTATCAT	0.0322	0.477	0.353	0.0262	0.0574	-0.19	-0.412	0.0777	-0.252	0.114
AGTTAAAGTTCACTAGGTAACGTAAGATTCAGCT	2.6	4.69	1.44	1.19	2.19	3.54	2.11	2.66	1.6	4.51
CCTGCTAGGTCAATGGTCAGCAAAAGCAGCTCGC	4.13	3.94	-0.42	-0.782	0.701	0.88	-0.358	1.49	-0.178	3.86
GGAACGAGGGCAAAGTTGATAGCCTCTGTCGACG	4.2	4.33	-0.184	-0.449	0.223	1.1	-0.21	1.37	-0.637	2.24
GATGCAGGGTCAAGGCCAGAGTACGCGTATTGAT	1.47	3.42	-0.201	-0.81	1.2	3.59	0.224	3.86	0.306	4.54
ATCGAAAGGTCGTGGTGAGTATAGAGAAAGGGAA	1.03	2.12	1.47	1.03	1.89	3.3	0.954	3.84	1.77	4.27
CATACAGGGTCAGCTAGGCCAAAGTAGGGACGGC	0.935	2.57	0.812	0.367	1.48	2.55	0.23	3.25	0.847	4.14
GCGACTGGGGCATCCGCAGGTTACCATAACTTAA	3.8	3.27	-1.11	-0.898	-0.268	0.263	-0.637	0.49	-1	0.89
